Source: PubChem BioAssay (several laboratories)
FBA Mtb inh: inhibitors of M. tuberculosis fructose-bisphosphate aldolase; P9WQA3; purified M. tuberculosis FBA, fluorescence read-out; inhibition, % at 1 µM; actives 2.3% (n = 360,000);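 also: 0% = vehicle and 100% = reference inhibitor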
Target sequence (P9WQA3 whole entry, looked up): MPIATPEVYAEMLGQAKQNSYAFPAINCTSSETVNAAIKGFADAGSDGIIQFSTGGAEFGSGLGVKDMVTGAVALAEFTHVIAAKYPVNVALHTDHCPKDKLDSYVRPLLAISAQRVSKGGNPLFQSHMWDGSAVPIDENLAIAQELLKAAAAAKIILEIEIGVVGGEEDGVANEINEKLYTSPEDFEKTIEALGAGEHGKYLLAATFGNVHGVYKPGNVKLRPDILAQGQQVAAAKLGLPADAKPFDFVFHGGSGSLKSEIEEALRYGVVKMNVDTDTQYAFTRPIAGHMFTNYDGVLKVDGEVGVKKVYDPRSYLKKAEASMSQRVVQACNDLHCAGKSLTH
RecA intein inh: blocks M. tuberculosis RecA intein splicing; inhibition, % (concentration not given with the values); actives 0.75% (n = 290,000); AID 2221; cell-free RecA intein splicing, fluorescence; in the data active = inhibition above about 30%;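 also: 0% = vehicle wells and 100% = reference inhibitor control wells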
Rv3671c protease: inhibits the M. tuberculosis serine protease Rv3671c. P9WHR9. inhibition, % at 5.96 µM. actives 0.048% (n = 320,000). AID 2606; in the data active = inhibition above about 38%;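 also: extracellular domain of Rv3671c used as enzyme; 0% = enzyme with DMSO and 100% = no enzyme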
Mtb bLac sens: beta-lactam sensitization of Mtb H37Rv; M. tuberculosis H37Rv growth with meropenem, percent inhibition; inhibition, % at 25 µM; actives 0.27% (n = 330,000); call rule not given here;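 also: growth measured after seven days incubation then overnight dye step; 0% = bacteria only wells and 100% = bacteria with antibiotic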
GDH-TPI counter-1: GDH-TPI coupled enzyme inhibition counter-screen | GDH-TPI coupled enzyme counterscreen, NADH absorbance | inhibition, % at 4.8 µM | actives 1.2% (n = 360,000); in the data active = inhibition above about 30%;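 also: 0% = DMSO wells and 100% = wells lacking the enzyme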
UGM FP inh: Mtb UDP-galactopyranose mutase inhibition. P9WIQ1. purified UGM, fluorescence polarization probe displacement. inhibition, % at 10 µM. actives 0.06% (n = 320,000). AID 504406; in the data active = inhibition above about 10%, passing the limit was not always enough
Mtb FBA confirm: Mtb FBA inhibition, confirmed. shares compounds with FBA Mtb inh. purified M. tuberculosis FBA, fluorescence read-out. inhibition, % at 1 µM. actives 78% (n = 5,600). AID 651616;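 also: 0% = vehicle wells and 100% = reference inhibitor wells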
GDH-TPI counter-2: counter-screen for M. tuberculosis FBA inhibitors: GDH-TPI coupled enzyme inhibition | shares compounds with FBA Mtb inh | GDH-TPI coupled enzyme counterscreen, fluorescence | actives 81% (n = 5,600) | inhibition, % at 1 µM; in the data active = inhibition above about 10%
* = called active by the depositor; . = no result given; + = active, no number. Sampled rows, rich in hits. Any-hit rate of the full collection: about 4%. Rule as the data show it, unless noted: active = inhibition above about 27%; inactive = the rest.

SMILES | FBA Mtb inh | RecA intein inh | Rv3671c protease | Mtb bLac sens | GDH-TPI counter-1 | UGM FP inh | Mtb FBA confirm | GDH-TPI counter-2
COc1ccc(OC)c(NC(=O)c2cccc(NC(=O)c3ccco3)c2)c1 | -2 | . | . | . | -4 | . | . | .
Cc1ccc(-c2ccc(CCC(=O)O)n2CC2CCCO2)cc1 (configuration not stated) | 41* | -15 | 8 | 1 | -1 | -1 | 92* | 60*
Cc1ccc2[nH]c(C(=O)NCCN3CCCC3)cc2c1 | 41* | -2 | -4 | -1 | 10 | 0 | 76* | 63*
CCCS(=O)(=O)NC(=O)C1(C)CCN(C(=O)c2oc3ccccc3c2C)C1 (configuration not stated) | -1 | . | . | . | 3 | . | . | .
CCc1c(C)c2ccc(OCC(=O)NCC3CCC(C(=O)O)CC3)c(C)c2oc1=O (configuration not stated) | 38* | -2 | 8 | -5 | 5 | 0 | 167* | 134*
CCOC(=O)CC1(C)NC(=O)c2c(C)sc(C(=O)OCC)c2N1 (configuration not stated) | 55* | -5 | 0 | -2 | 17 | -1 | 2 | -2
O=C1c2ccccc2C(=O)N1CCC#C/C=C1\c2ccccc2C(=O)N1c1ccccc1 | 0 | . | . | . | 2 | . | . | .
CCOC(=O)COc1c(-c2ccc(OC)cc2)oc2ccccc2c1=O | 68* | 5 | 6 | 99 | 43* | 0 | + | +
Cc1c(C)c2ccc(OCC(=O)N(C)C)c(C)c2oc1=O | 79* | -4 | -5 | 2 | 12 | 3 | 148* | 125*
O=C(N/N=C/c1ccc2c(c1)OCO2)C1COc2ccccc2O1 (configuration not stated) | -1 | -1 | -2 | -7 | 15 | -2 | . | .
Nn1c(SCC(=O)Nc2nnc(-c3ccccc3)o2)nnc1C1CC1 | 45* | -6 | -2 | -12 | 8 | -1 | -1 | -2
Cc1ccc(-n2cnnn2)cc1Cl | -3 | 2 | -1 | 7 | -2 | 5 | . | .
CC[C@]12c3[nH]c4cc(-c5ccco5)ccc4c3CCN1C(=O)[C@@H](CC(=O)NC(C)(C)C)C[C@@H]2C(=O)N1CCN(C(=O)C2CC2)CC1 | 27* | . | . | . | 15 | . | 63* | 52*
COc1ccc(-c2nnc(NC(=O)c3c(OC)cccc3OC)s2)cc1 | 1 | 3 | 3 | 2 | 27 | 1 | . | .
CCN1CCCC1CNC(=O)c1cc2cc(F)ccc2[nH]1 (configuration not stated) | 30* | -1 | 7 | -2 | -1 | 2 | + | +
CCOc1ccc(CNC(=O)c2ccc3c(c2)N(CC)CCS3)cc1 | 71* | -7 | 2 | -2 | 6 | 0 | 122* | 88*
CC(=O)NC(c1ccccc1)c1nc(-c2cnc3ccccc3c2)cs1 (configuration not stated) | 3 | . | . | . | 12 | . | . | .
CCOC(=O)c1cc2c(=O)n3cccc(C)c3nc2n(CC2CCCO2)c1=NC(C)=O (configuration not stated) | 79* | -1 | -2 | 2 | 6 | -2 | 90* | 68*
CCOC(=O)C(=NCCCN1CCOCC1)NNc1cccc(C(F)(F)F)c1 | 2 | -9 | -4 | 97 | 8 | 1 | . | .
COc1ccc(CCN2C(=O)CCC3=C2CCCC3=O)cc1OC | 0 | . | . | . | . | . | . | .
O=C(c1cc(Br)c[nH]1)N1CCSCC1 | 2 | 1 | -6 | -2 | -7 | 0 | . | .
CC(=O)c1c(OC(=O)c2ccc(C)cc2)c2ccccc2n1C | -2 | 6 | 0 | 99 | 14 | 0 | . | .
Cc1csc2ncc(C(=O)NCc3ccccc3Cl)c(=O)n12 | 49* | 2 | 1 | 3 | 11 | 0 | 107* | 112*
CCCCNc1c(-c2ccc(OC)c(SC3CCCCC3)c2)nc2ccc(C)cn12 | 36* | . | 11 | 89 | 25 | . | + | 161*
COC(=O)Nc1nnc(-c2ccc(OC)cc2)s1 | 43* | . | -1 | 6 | 16 | -1 | 58* | 56*
SMILES | FBA Mtb inh | RecA intein inh | Rv3671c protease | Mtb bLac sens | GDH-TPI counter-1 | UGM FP inh | Mtb FBA confirm | GDH-TPI counter-2
C[C@@H](CN=[N+]=[N-])CN1CC[C@H](C(C)(C)C)CCC1=O | 0 | 3 | -5 | 10 | -4 | 0 | . | .
CC(C)(C)OC(=O)N/N=C\C=C\c1ccc2c(c1)OCO2 | -1 | . | 3 | 2 | 26 | -2 | . | .
O=C(Cc1ccc(F)cc1)N[C@@H]1c2ccccc2CC[C@H]1OCc1ccccc1 | -2 | . | . | . | 9 | . | . | .
Cc1cccc2cc(C#N)c(NCCNC(=O)NC3CCCCC3)nc12 | 4 | -11 | 7 | -4 | 0 | -1 | . | .
COc1cccc(CNC(=O)C2(C)Oc3ccccc3NC2=O)c1 (configuration not stated) | 1 | -1 | 3 | -1 | 0 | 2 | . | .
CSc1ccc(/C=N/n2c(C)nc3ccccc3c2=O)cc1 | -1 | 0 | . | . | 10 | . | . | .
COc1cc(/C=N/n2cc(-c3ccccc3)[nH]c2=S)cc(OC)c1O | 43* | -8 | 7 | -4 | 26 | -3 | 80* | 64*
CCCOc1ccc2oc(=O)c3c(c2c1)CCCN3C(=O)CN1CCN(C(=O)c2ccco2)CC1 | . | -3 | 0 | -5 | . | 0 | . | .
CCN(CC)CCNS(=O)(=O)c1ccc2c3c(cccc13)C(=O)N2 | 54* | -201 | 4 | -1 | 9 | 1 | 61* | 60*
O=C(NCCc1ccccc1)C1Cc2c(-c3ccc4c(c3)OCO4)ccnc2O1 (configuration not stated) | 47* | . | . | . | -4 | . | 29* | 36*
CN(C)c1ccc(NC(=O)Cc2ccccc2)c2ccccc12 | 29* | -2 | -4 | 2 | 6 | -1 | 39* | 34*
O=C(COc1ccccc1[N+](=O)[O-])N1CCN(c2ccccn2)CC1 | 1 | 1 | 7 | -3 | -14 | -3 | . | .
N#Cc1ccc(-c2ccc(OCC(O)CN3CCOCC3)cc2)cc1 (configuration not stated) | 40* | 2 | 3 | -6 | -5 | -2 | 4 | -1
O=C(COc1ccc2ccc(=O)oc2c1)NCCN1CCOCC1 | 27* | . | . | . | 25 | . | 123* | 95*
Cc1ccn2c(c1)nc(=O)c1cc(S(=O)(=O)N3CCOCC3)ccc12 | 79* | 0 | 3 | 4 | 10 | 0 | 153* | 109*
COc1cc(OC)cc(C(=O)Nc2ccc(N(C)C)c3ccccc23)c1 | 5 | 2 | -1 | 8 | 8 | 1 | . | .
CCOc1cc(C2NC(=O)NC(C)=C2C(=O)OCC2CCCCC2)ccc1O (configuration not stated) | -1 | 1 | -3 | -7 | 7 | 2 | . | .
CCOC(=O)C1=CCN(S(=O)(=O)c2ccccc2Cl)C1c1ccc(C)cc1 (configuration not stated) | -2 | . | . | . | . | . | . | .
